# TGFb SMAD3 inh – qHTS for Inhibitors of TGF-b; HepG2 CAGA-GFP TGF-b/SMAD3 reporter, GFP fluorescence, 18 h; TGF-beta stimulated, 500 pg/mL final; Potency, µM (doses to about 46.1 µM), inactives show at the top dose activity, negative = inhibition, actives largely listed as inhibitors; 410,000 compounds, 1.2% hits; AID 588855, 2011; also: % is scaled to controls: 0 for no effect and ±100 for the full control effect; nearly all actives have a fitted effect of over 65% in size
#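 Inhibition of TGF-beta-driven CAGA-GFP reporter expression in HEPG2 cells is measured by cellular GFP fluorescence after 18 h stimulation with 500 pg/mL recombinant TGF-beta in 1% FBS medium at 37 degrees C.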
# A549 viability – Nrf2 qHTS screen for inhibitors: counterscreen for cytotoxicity; A549 ARE-Fluc cells, CellTiter-Fluor viability, 18-24 h; 390,000 compounds, 0.16% hits; AID 504648, 2011; Potency, µM (doses to about 46 µM), inactives show at the top dose activity change, negative = cytotoxicity, usual class: inhibitors; also: % is scaled to controls: 0 for no effect and ±100 for the full control effect
#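 A549 ARE_Fluc cells in 5% FBS OPTI-MEM were exposed to compounds in concentration-response for 18-24 h at 37 deg C. Viability was read by CellTiter-Fluor fluorescence (Ex 405/Em 525) after 30 min, before the luciferase read.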
# ATXN2 expr inh – Primary qHTS for Inhibitors of ATXN expression; 360,000 compounds, 0.72% hits; AID 1745845, 2022; HEK-293 ATXN2-luciferase reporter, luminescence, 24 h; Potency, µM (top dose mostly 57 µM), without a hit: at the top dose activity change, negative = inhibition, usual class: inhibitors; also: % is scaled to controls: 0 for no effect and ±100 for the full control effect; nearly all actives have a fitted effect of over 55% in size
#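 ATXN2-luciferase reporter cells (luciferase flanked by upstream and downstream ATXN2 gene portions) were treated 24 h at 37 °C with compounds at up to 57 uM. SteadyGlo luminescence gave expression; GF-AFC fluorescence gave viability.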
# ATXN viability – Viability Counterscreen for Primary qHTS for Inhibitors of ATXN expression; S2 cells (HEK-293 line with an ATXN2-luciferase reporter) viability, CellTiter-Fluor protease fluorescence, 24 h; Potency, µM (series often up to 56.7 µM), usual class: cytotoxic; 400,000 compounds, 0.49% hits; also: nearly all actives have a fitted effect of over 40% in size
# Nrf2 block – Nrf2 qHTS screen for inhibitors; A549 ARE-Fluc reporter, luciferase luminescence, 18-24 h; Potency, µM (titrated, usually from 46 µM), for the others: at the top dose activity change, negative = inhibition, actives largely listed as inhibitors; 360,000 compounds, 2.1% hits; AID 504444, 2011; also: % is scaled to controls: 0 for no effect and ±100 for the full control effect; nearly all actives have a fitted effect of over 60% in size
#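 Cells were seeded and rested 2 h, then exposed to compounds for 18-24 h. CellTiter-Fluor was read first as a viability measure. BugLite was added 15 min before the final luminescent read of ARE-luciferase activity in A549 cells.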
# HepG2 viability – qHTS for Inhibitors of TGF-b: Cytotox Counterscreen; HepG2 CAGA-GFP viability, ATP luminescence, 18 h; Potency, µM (highest dose often 46.1 µM), without a hit: top-dose activity change, negative = cytotoxicity, hits mostly cytotoxic; 410,000 compounds, 0.76% hits
#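 CellTiter-Glo luminescence gave cytotoxicity after 18 hours at 37 degrees C. The cells were HepG2 CAGA-GFP in 1% FBS DMEM, stimulated with 500 pg/mL TGF-beta after compound addition. %Activity was normalised to no-cell wells (complete cell-killing) and DMSO (no toxicity), and curves were fitted and classified.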
# An asterisk follows results filed as active; i = inactive; ? = inconclusive; · = no result given; [ ] = remark or other dose. Compounds with a hit are over-represented: about 3.8% of the library has one in this group of screens. Calls follow the shape of the dose curve; as a rule, active = well fitted curve in the direction sought with a large enough effect; inconclusive = small, poorly fitted or top-dose-only effect, or another doubt; inactive = no such curve, though single readings can be large; an effect the other way counts as inactive or inconclusive. Potency is read from the fitted curve at half-maximal effect.
SMILES,TGFb SMAD3 inh,A549 viability,ATXN2 expr inh,ATXN viability,Nrf2 block,HepG2 viability
Cc1cc(N=Nc2c(O)c3ccccc3[nH]c2=O)ccc1N=Nc1ccc(C(=O)N(C)C)cc1,13µM*,-9%,·,i,19%,-75%
Cc1ccc(/C=C2\SC(=S)N(CCCC(=O)Nc3ccccc3C(=O)O)C2=O)cc1,-7%,2%,13µM*,i,15µM*,-5%
COc1ccc(C2=NN(C(=O)c3cccs3)C(c3ccccc3O)C2)cc1 (centres undefined),13µM*,?,·,?,23µM*,-98%
CC(=O)c1cn(CCOc2cc(C)ccc2C)c2ccccc12,-5%,-1%,-24%,i,6.5µM*,-1%
Cc1ccc(NC(=O)CSc2nnc(C)n2-c2ccccc2)cc1,18%,1%,2%,i,-5%,10%
CCCCC(=O)OC1=C(C(=O)c2ccccc2)N(CCC)S(=O)(=O)c2ccccc21,?,?,?,?,?,-78%
COc1cc(-c2cnc3c(NC=O)cc(-c4cccc(C(F)(F)F)c4)cn23)cc(OC)c1OC,?,·,28µM*,?,·,-47%
O=C(Cc1nn[nH]n1)c1ccccc1O,-2%,-3%,12%,i,6%,2%
CCCCn1cc(S(=O)(=O)c2ccc(C)c(C)c2)c(=O)c2cc(F)c(N(CC)CC)cc21,-22%,-26%,·,·,26µM*,6%
COC(=O)c1ccc(Cl)cc1NC(=O)N(C)CCc1c(C)nn(C)c1C,-18%,7%,-15%,i,·,-18%
Cc1ccc(NC(=O)CSc2ccc(-c3cccs3)nn2)cc1Cl,17%,-1%,·,·,-8%,-4%
O=C(Cn1c(=O)c2sccc2n(CC(=O)Nc2ccc(Cl)cc2Cl)c1=O)NCCc1ccccc1,-22%,2%,·,·,4%,1%
C=CC[C@H](CC(=O)N(CCO)Cc1ccccc1)C(=O)N[C@@H](COC(=O)[C@H](CC=C)CC(=O)OC(C)(C)C)Cc1c[nH]c2ccccc12,?,?,?,?,?,-26%
COc1ccc(CN(C)C(=O)Cc2ccc(OC)c(S(=O)(=O)N3CCOCC3)c2)cc1OC,3%,-2%,8%,i,19%,0%
N#C/C(=C\c1ccccc1C(F)(F)F)C(=O)Nc1ccccc1,-11%,-1%,2%,i,-12%,-28%
Cc1ccc(CNC(=O)c2nc(SCc3ccccc3F)ncc2Cl)cc1,?,8%,·,·,2%,5%
CC(=O)c1cccc(-c2ccc3c(c2)C(C)(Cc2ccccc2F)C(=O)N3)c1 (centres undefined),-24%,·,?,?,·,-32%
CC(C)(C)C1=C(C#N)C(c2cc3c(cc2Br)OCO3)C(C#N)=C(N)O1 (centres undefined),-8%,-6%,0%,i,9%,3%
Cc1ccc2c(c1)c1c(c(=O)n(-c3ccccc3)c(=O)n1CC(=O)N1CCCC1)n2C,?,-6%,·,·,·,-20%
O=S(=O)(c1ccccc1F)N1CCN(CCc2ccccc2)CC1,?,-4%,-18%,i,18µM*,-41%
CCN(CC)c1ccc(NC(=O)c2cnc3ccccn3c2=O)c(C)c1,-8%,-19%,-8%,i,2.9µM*,-24%
Cc1ccc2[nH]c3c(N4CCN(Cc5ccccc5)CC4)ncnc3c2c1,?,?,?,?,9.2µM*,7.9µM*
CCc1nc2ccc(C(=O)Nc3cc(-c4ccccc4)ccc3OC)cn2c1N(C)Cc1nccs1,?,·,0%,?,·,-32%
O=S(=O)(NCc1c(Cl)cccc1Oc1ccccc1)c1ccc(F)cc1,11µM*,7%,·,i,?,-45%
Cc1nc(C(F)(F)F)c(C(=O)O)cc1-c1nc(-c2ccccc2)cs1,26%,1%,·,i,5%,-2%
SMILES,TGFb SMAD3 inh,A549 viability,ATXN2 expr inh,ATXN viability,Nrf2 block,HepG2 viability
CCc1nc2ccc(C(=O)Nc3ccc(Cl)c(Cl)c3)cn2c1N(C)Cc1ccc(OC)cc1,11µM*,·,?,·,·,-44%
O=C1c2[nH]nc(-c3ccccc3O)c2C(c2cccc(Br)c2)N1Cc1ccncc1 (centres undefined),?,-11%,?,11µM*,-8%,-38%
Cc1cc(C)nc(NS(=O)(=O)c2ccc(NC(=O)c3cc4c(=O)n5cccc(C)c5nc4n3C)cc2)n1,7%,-13%,1%,i,23µM*,-12%
CC(C)CN1CCN(C(=O)COC(=O)c2ccc(S(C)(=O)=O)c([N+](=O)[O-])c2)CC1,4.5µM*,·,-27%,32µM*,·,4.5µM*
CCCCN(C=O)c1c(CC)nc2c(OCc3ccc(C(F)(F)F)cc3)cccn12,?,·,?,?,·,-44%
COc1cc(OC)c(NC2=CC(=O)C(=O)c3ccccc32)cc1Cl,?,?,·,18µM*,?,0%
CC1=[N+](C)c2ccc3ccccc3c2C1(C)C,6.3µM*,-13%,?,i,?,-75%
Cc1ccc(NC(=O)CSc2nnc(NC3CC3)s2)cc1S(=O)(=O)N1CCOCC1,0%,·,·,i,·,-19%
CC(C)C(NS(=O)(=O)c1ccc2c(c1)oc(=O)n2C)C(=O)NCCc1ccccc1 (centres undefined),-7%,15%,12%,i,10%,-5%
Cc1ccc(O)c2ncccc12,·,·,16µM*,?,·,·
COc1ccccc1-c1cc(C(F)(F)F)nc(S(=O)(=O)CCCC(=O)Nc2cccnc2Cl)n1,?,?,?,?,21µM*,2%
O=C(Nc1cccc(-c2csc(Nc3ccc(Cl)cc3)n2)c1)c1cccc(C(F)(F)F)c1,?,-24%,?,?,?,0%
CC(C)CN(C(=O)COC(=O)C1CC1)c1c(N)n(Cc2ccccc2)c(=O)[nH]c1=O,0%,-12%,7%,i,20%,5%
CCCSC(=S)c1c(C)[nH]n(-c2ccccc2)c1=O,0%,-14%,25µM*,·,?,-57%
COc1ccc(NC(=O)COc2ccccc2C(N)=O)cc1S(=O)(=O)N1CCCCC1,-3%,·,·,?,·,3%
